Measured values: PubChem BioAssay AID686979 (National Center for Advancing Translational Sciences (NCATS), 2013)
About 50,000 (12%) of roughly 420,000 compounds were called active. Inconclusive results (about 26%) are left out. The full list was thinned out, with actives kept by preference. A number with no mark means an inactive call. Calls follow the shape of the dose curve; as a rule, active = well fitted inhibition curve with a large enough effect; inconclusive = small, poorly fitted or top-dose-only effect; inactive = flat fitted curve, though single readings scatter.

assay: qHTS for Inhibitors of human tyrosyl-DNA phosphodiesterase 1 (TDP1): qHTS in cells in presence of CPT; conditions: chicken DT40 Tdp1-/-;hTDP1 cells + 20 nM CPT, ATP luminescence, 48 h; series mostly up to 46.2 µM; activity change, negative = growth inhibition: at the top concentration; also: nearly all actives have a fitted effect of over 55% in size
From the text: Human tyrosyl-DNA phosphodiesterase 1 (TDP1) is a novel repair gene, and we propose to use it as a new target for anticancer drug development. TDP1 is not an essential protein, but under treatment with topoisomerase I poison (camptothecin: CPT), TDP1 works as a critical factor for cell survival. To directly identify novel TDP1 inhibitors active in a cellular environment, we have knocked-out the Tdp1 gene in chicken DT40 cells (Tdp1-/-) and generated a complemented counterpart cells that contains a stable transfection of the human TDP1 gene (Tdp1-/-;hTDP1 cells). For the primary screen, Tdp1-/-;hTDP1 cells will be exposed to small molecules in the presence or absence of CPT, and their growth kinetics will be evaluated after 48 hours by measuring ATP activity. […] The hit compounds will then be evaluated in the presence or absence of CPT using Tdp1-/- cells. […] In tertiary assays, biochemical gel-based assays will be used to assess whether the hit compounds specifically target TDP1. To this end, we have screened this cell line against the MLSMR in two primary screens. In one screen we add CPT and in the other we screen in the absence of CPT; this AID represents the screen where CPT was present. NIH Chemical Genomics Center [NCGC] NIH Molecular Libraries Probe Centers Network [MLPCN] MLPCN Grant: MH095538 Assay Submitter (PI): Yves Pommier, NCI
DT40-hTDP1 cells with 20 nM Camptothecin (add 20 microL of 1 mM CPT stock in 1 L of cell culture medium) were dispensed at 400 cells/5microL/well in tissue culture treated 1536-well white wall/solid bottom assay plates (Greiner Bio-One North America, NC, U.S.A.) using a Multidrop Combi 8 channel dispenser (Thermo Fisher, Waltham, MA, USA). 23 nL compounds and controls were transferred using the pin tool (Kalypsys, San Diego, CA, USA) to the assay plates. The assay plates were then incubated at 37 masculineC for a minimum 48 hr. Three microL of Cell Titer Glo solution was added to the plates and incubated at RT in dark for 30 min. Luminescence was read using ViewLux (Perkin Elmer) with 1 sec exposure slow speed, high gain and 2x binning.
% is scaled to controls: 0 for no effect and ±100 for the full control effect; potency is read from the fitted curve at half-maximal effect.

Row | Structure (SMILES) | activity change, negative = growth inhibition | Potency
1 | NC(=O)CSc1nnc(NC(=O)c2ccc(Br)o2)s1 | -8.79% | 
2 | CCN(CC)Cc1nc2sc(C)c(C)c2c(=O)[nH]1 | -3.36% | 
3 | Clc1ccc(Cl)c(Oc2ccc(Oc3nc(Cl)ccc3Cl)cc2)n1 | -23.1% | 
4 | O=S(=O)(Cc1ccc(Cl)cc1Cl)c1ccc(Cl)cc1 |  | 0.82 µM (active)
5 | Cc1cccc(C(=O)Nc2ccc(C(=O)/C=C/c3cccs3)cc2)c1 |  | 16.4 µM (active)
6 | Cc1ccc(C(=O)NC2CCN(C(=O)Nc3ccccc3Cl)CC2)cc1 | -7.58% | 
7 | O=C(C1CCN(S(=O)(=O)c2cnc[nH]2)CC1)N1CCN(Cc2ccc3c(c2)OCO3)CC1 |  | 20.6 µM (active)
8 | O=C(Nc1ccc([N+](=O)[O-])cc1)c1cnn2c1NC(=C1CC1)C=C2C(F)F | 0.0748% | 
9 | COc1ccc(C(=O)Nc2cc(C)ccc2NC(=O)COc2ccccc2)cc1 | 10.8% | 
10 | Cc1cc(OC(C)C(=O)Nc2sc3c(c2C(N)=O)CCCC3)ccc1Cl (stereo not drawn) | -25% | 
11 | COc1ccc(C(C)C)cc1S(=O)(=O)Nc1ncn[nH]1 | 6.77% | 
12 | O=CN1CCN(C(=O)c2ccc(Br)o2)CC1 | -0.819% | 
13 | O=C1N(c2ccccc2)C(=Nc2ccccc2)SC12CC2 | -10.5% | 
14 | Cc1cc(C)cc(OCC(=O)Nc2ccc(S(=O)(=O)Nc3ccccn3)cc2)c1 | -11.1% | 
15 | O=C(CN1CCN(S(=O)(=O)c2ccc(Cl)s2)CC1)NCc1ccc(Cl)cc1 | -21% | 
16 | COc1ccc(C(=O)N/N=C(\C)CC(=O)Nc2ccc(Cl)cn2)cc1 | 22.2% | 
17 | O=C(c1cn(-c2ccccc2)nc1-c1cc2ccccc2oc1=O)N1CCOCC1 | 7.05% | 
18 | O=C(NCCCN1CCN(C2CCCCC2)CC1)Nc1ccccc1C(F)(F)F | 6.84% | 
19 | CCCC(C)NC(=O)C1CCN(C(=O)C2CC(=O)N(c3ccc(C)cc3)C2)CC1 (stereo not drawn) | -3.56% | 
20 | CSc1ccccc1NC(=O)c1ccc2c(c1)CCN2S(C)(=O)=O | 0.0239% | 
21 | CC(C)c1cc(C(=O)N2CCOc3ccc(CN4CCC(Oc5cccnc5)CC4)cc3C2)n[nH]1 | -19.6% [at 9.04 µM] | 
22 | CCc1noc(C)c1C(=O)N1CCN(S(=O)(=O)c2cccc(C(F)(F)F)c2)CC1 | 0.576% | 
23 | COc1cc(C(=O)N2CCN(C3CCC(C)CC3)CC2)cc(OC)c1OC (stereo not drawn) | -24.6% | 
24 | Cc1ccc2cccc(NC(=O)C(C)Oc3ccc(C)c(C)c3)c2n1 (stereo not drawn) |  | 20.6 µM (active)
25 | COc1cc(OC)cc(C(=O)Nc2nnc(SCC(=O)NCC3CCCO3)s2)c1 (stereo not drawn) | -19.8% | 

Row | Structure (SMILES) | activity change, negative = growth inhibition | Potency
26 | CCOc1ccc(CCNC(=O)COC(=O)C2CCN(S(=O)(=O)c3ccccc3)CC2)cc1OCC | 1.91% | 
27 | CN(/N=C/c1ccccc1)C(=S)c1ccccc1 | -24.4% | 
28 | CC(=O)OC1CCC2(O)CC1(C)CCC1C2CC1(C)C (stereo not drawn) | -0.352% | 
29 | O=C(NCc1ccc(F)cc1)c1cc(C2CCCCN2C(=O)C2CCCCC2)on1 (stereo not drawn) |  | 18.4 µM (active)
30 | Cc1ccc(C)c(N2CCN(S(=O)(=O)c3ccc4c(c3)oc(=O)n4C)CC2)c1 | -18.2% | 
31 | COc1ccc(-c2ccc3[nH]c4c(c3c2)CCN2C[C@H]3[C@H](C)ON(C)[C@H]3C[C@@H]42)cc1 |  | 20.6 µM (active)
32 | Cc1ccccc1C(=O)N1CCC(C(=O)Nc2ccc(S(=O)(=O)N(C)C(C)C)cc2)CC1 |  | 14.6 µM (active)
33 | COc1ccccc1NC(=O)N(O)C1(C#N)CCCCC1 | 5.21% | 
34 | CCOc1ccc2nc(NCCNC(=O)C(C)(C)C)c(C)cc2c1 | -4.1% | 
35 | Cc1cccc(C)c1NC(=O)N1CC(C)OC(C)C1 (stereo not drawn) | -2.12% | 
36 | COC(=O)[C@H]1[C@H]2C[C@H]3c4[nH]c5ccccc5c4CCN3C[C@@H]2CC[C@@H]1O | -1.82% | 
37 | O=C(Nc1ccncc1)c1ccccc1[N+](=O)[O-] | -26.9% | 
38 | COc1ccc(NC(=O)CNC(=O)Cc2ccccc2)cc1OC | 1.52% | 
39 | N#CCC(=O)N/N=C/c1ccc(SCC(=O)Nc2ccccc2)o1 | -23.9% | 
40 | CCC(C)Sc1nc2c(cnn2-c2ccc(F)cc2)c(=O)[nH]1 (stereo not drawn) | -4.36% | 
41 | COc1cc(C(=O)NC2CCN(C)CC2)ccc1Nc1ncc2c(n1)N(C1CCC(O)CC1)CCC(=O)N2C (stereo not drawn) |  | 16.4 µM (active)
42 | CN(C)c1ccc(NC(=O)CN2C3CCCC2CC(NC(=O)c2ccccc2)C3)cc1 (stereo not drawn) | -2% | 
43 | Cc1cc(C(=O)N2CCCC2(C)C(=O)O)c(C)o1 (stereo not drawn) | -14.8% | 
44 | Cc1ccc(OCC(=O)Nc2ccc(S(=O)(=O)Nc3ccccn3)cc2)cc1 | -5.79% | 
45 | OC(CNC1CCCC1)COc1ccc(F)cc1 (stereo not drawn) | -16.4% | 
46 | CCCCN(CC)C(=S)Nc1ccc2nc3n(c(=O)c2c1)CCCCC3 | -21.8% | 
47 | COCCOC(=O)c1c(C)oc2cc(Br)c(OCC(N)=O)cc12 | -20.2% | 
48 | CC1CCCC(NC(=O)COC(=O)c2ccccc2C(=O)N(C)C2CCCCC2)C1C (stereo not drawn) |  | 23.1 µM (active)
49 | COCCNC(=O)CSc1nc2sccc2c(=O)n1-c1ccccc1 | -4.25% | 
50 | CCOC1CS(=O)(=O)CC1OCC (stereo not drawn) | -5.04% | 

Row | Structure (SMILES) | activity change, negative = growth inhibition | Potency
51 | COc1ccc(C(CC(=O)c2ccccc2)S(=O)(=O)c2ccccc2)cc1 (stereo not drawn) |  | 23.1 µM (active)
52 | COc1ccc(C(=O)NC2CCN(C(=S)Nc3ccccc3)CC2)cc1 | -2.64% | 
53 | CN1CCCCCC1C(=O)NCCN1Cc2ccccc2OC(c2ccsc2)C1 (stereo not drawn) | 11.9% [at 9.04 µM] | 
54 | CN(C(=O)COC(=O)Cc1ccccc1[N+](=O)[O-])C1CCS(=O)(=O)C1 (stereo not drawn) | 4.83% | 
55 | Cc1noc(NS(=O)(=O)c2ccc(NC(=O)c3oc4ccc(F)cc4c3C)cc2)c1C | -14.1% | 
56 | O=C(Nc1ccc(F)c([N+](=O)[O-])c1)C1CCCO1 (stereo not drawn) | -10.5% | 
57 | CCN(C(=O)COc1ccc(C(=O)c2ccccc2)cc1)c1ccccc1 |  | 18.4 µM (active)
58 | Cc1cc(C(=O)O)ccc1[N+](=O)[O-] | -11.6% | 
59 | CCc1nc2c(OCc3ccc(Cl)cc3Cl)cccn2c1N(C)C(=O)C(C)C |  | 7.31 µM (active)
60 | CCc1cc2c(N3CCN(c4nnc(CC)s4)CC3)ncnc2s1 |  | 10.3 µM (active)
61 | O=C(COC(=O)c1ccccc1O)NCc1ccco1 | -1.93% | 
62 | CCOCCOCCC(C(=O)O)P(=O)(c1ccccc1)c1ccccc1 (stereo not drawn) | -9.55% | 
63 | CCOc1ccc(C(=O)Nc2cccc(SC)c2)cc1 |  | 6.51 µM (active)
64 | CCS(=O)(=O)N1CCN(C(=O)c2cccs2)CC1 | 18.7% | 
65 | CCSc1nc(O)c(C(c2cccc(OC)c2)c2c(O)nc(SCC)[nH]c2=O)c(=O)[nH]1 | 13.5% | 
66 | C/C(=N/NC(=O)c1ccncc1)c1ccc2c(c1)OCO2 | 1.21% | 
67 | COc1ccc(N(CC(=O)Nc2cccc3ccccc23)S(C)(=O)=O)c(OC)c1 | -13.2% | 
68 | Cc1ccc(S(=O)(=O)N[C@@H](Cc2ccccc2)C(=O)N2CCC(C(=O)N[C@H](C(=O)O)C(C)O)CC2)cc1 (stereo partly drawn) | 9.5% | 
69 | COC(=O)c1cccc(NC(=O)c2cccc(N3C(=O)CCC3=O)c2)c1 | -9.34% | 
70 | Cc1cccc(OCc2nnc(SCC(=O)N3CCN(C(=O)c4ccco4)CC3)n2C)c1C | -0.881% | 
71 | CC(C)NC(=O)N1Cc2cc(C(=O)NCC(F)(F)F)nc(-c3cccc(-c4cc5ccccc5o4)c3)c2[C@@H]1CCO |  | 18.4 µM (active)
72 | Cc1c(Cl)cnc(NC(=O)COC(=O)C2CCCC2)c1Cl | -2.84% | 
73 | O=C(COC(=O)c1cc(=O)[nH]c2ccccc12)NCc1cccc(Cl)c1 | -26.8% | 
74 | O=C(c1ccccc1)N1CCN(c2cc(-c3ccccc3)nc3cc(-c4cccc(Cl)c4)nn23)CC1 |  | 23.1 µM (active)
75 | Cc1cnc(CN(C)C(=O)C2CCC(=O)N(CCc3cccc(F)c3)C2)[nH]1 (stereo not drawn) | 1.53% | 

Row | Structure (SMILES) | activity change, negative = growth inhibition | Potency
76 | CCc1cc2c(=O)c(-c3nc4ccccc4n3C)c(CCCC(=O)O)oc2cc1OC(=O)C(C)(C)C | 4.25% | 
77 | CC1CCCCC1NC(=O)COC(=O)Cc1ccc(Br)cc1 (stereo not drawn) | -0.277% | 
78 | O=C(NC1CCCC1)C(c1ccc(Cl)cc1)N(C(=O)c1csnn1)C1CC1 (stereo not drawn) | -9.79% | 
79 | Cc1nn(C)cc1S(=O)(=O)N1CCN(c2ccc(F)cc2)CC1 | -1.16% | 
80 | Cc1cc(Oc2ccc(Cl)cc2)nc(SCC(=O)c2ccccc2)n1 |  | 23.1 µM (active)
81 | COC(=O)c1cccc(NC(=O)CSc2nc(C)cc(=O)[nH]2)c1 | -4.36% | 
82 | CC(=O)c1cccc(NC(=S)N2CCN(S(C)(=O)=O)CC2)c1 | 2.39% | 
83 | COC(=O)CCNC(=O)c1ccc2[nH]c(C)c(C)c2c1 | -14.2% | 
84 | Cc1ccc(Cn2c(=O)n(CCCC(=O)NCc3ccccc3Cl)c(=O)c3ccccc32)cc1 | -13.5% | 
85 | Cc1ccccc1NC(=O)NCC1CCN(Cc2cccc(Cl)c2)CC1 | 7.35% | 
86 | Cc1ccc(C)c(N2CCN(C(=O)CCc3c(C)nc4c(c3C)c(=O)n(C)c(=O)n4C)CC2)c1 | -1.63% | 
87 | CNC(=S)NNC(=O)c1oc2nc(-c3ccccc3)cc(-c3ccco3)c2c1N | -5.83% | 
88 | O=C(COc1ccc(Cl)cc1)Nc1ccc2c(c1)OCO2 | 1.5% | 
89 | Cc1ccc(CNC(=O)CCc2c(C)nc3nc(CNC(=O)OC(C)(C)C)nn3c2C)cc1 | -8.79% | 
90 | O=C1NCC(c2ccccc2)(c2ccccc2)C(=O)N1 | 8.39% | 
91 | O=C(CSc1nc2ccccc2c(=O)n1Cc1ccc(F)cc1)NCC1CCCO1 (stereo not drawn) | -24.9% | 
92 | O=C(COc1ccc2ccc(=O)oc2c1)NCC(O)c1ccccc1 (stereo not drawn) |  | inactive
93 | Cc1nc2nc(C)c(CCC(=O)N3CCN(c4ccccc4)CC3)c(C)n2n1 | -0.967% | 
94 | CC1CCN(CCCn2c(SCC(=O)NC3CCCC3)nc3ccccc3c2=O)CC1 | 8.67% | 
95 | O=C(Cc1ccsc1)N1CCN(S(=O)(=O)c2cc(C(F)(F)F)cc(C(F)(F)F)c2)CC1 | -8.29% | 
96 | CCN(CC)C(=O)CS(=O)CC(=O)Nc1cc(OCCOC)c(Cl)cc1Cl (stereo not drawn) | -0.33% | 
97 | O=C(/C=C/c1ccccc1[N+](=O)[O-])OCC(=O)N1CCCC1 | -21.3% | 
98 | O=C(CCn1ccc([N+](=O)[O-])n1)Nc1nccs1 | 1.03% | 
